Activity calls are given as the source filed them.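 The calls were made as follows, unless noted: active = inhibition at or above 50% at 10 µM; inactive = inhibition below 50%.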
Assay: blockers of RIG-like receptor reporter activation – cell-based, Sendai virus stimulus, luciferase, 10K MLSCN set, TLR/RLR signaling modifier project, primary screen (AID 602276);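 also: firefly luciferase from ISG56 promoter only with Renilla not read in this screen; 0% = Sendai virus plus DMSO and 100% = medium plus DMSO without virus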
Conditions: HEK293 RL24 IRF3 luciferase reporter, at 10 µM, stronger effect = higher value

inhibition, inactive:
CCCc1cc(C(=O)Nc2ccc(C(C)=O)cc2)no1 15.4%
Cc1cc(C(=O)NCc2cccnc2)n(-c2ccccc2)n1 -0.216%
Cc1ccc(C)c(NC(=O)CC(NCCCN2CCOCC2)C(=O)O)c1 (stereo not given) 19.6%
COc1c(Br)cc2c(C)c(C(=O)O)oc2c1Br 9.89%
CCOCCCNC(=O)C(c1ccc(C)cc1)N(Cc1ccc2c(c1)OCO2)C(=O)c1cnccn1 (stereo not given) 9.6%
CC1CCCN(S(=O)(=O)c2coc(C(N)=O)c2)C1 (stereo not given) 1.83%
Clc1ccc(C2=Nn3c(nnc3-c3n[nH]c4c3CCC4)SC2)cc1Cl 29.6%
Clc1cccc(-c2nnc(-c3ccccc3)o2)c1 -18.1%
CCOc1ccc(NC(=O)CN(C)CC(=O)NC2CCCc3ccccc32)cc1OCC (stereo not given) 8.91%
Cc1nnc(SCC(=O)NCc2ccccc2)s1 1.7%
CCOC(=O)CSc1nc2sc(C)c(C)c2c(=O)n1C 11%
COc1ccc(N2C(N)=C(C#N)C(c3cccnc3)C3=C2CC(C)(C)CC3=O)cc1 (stereo not given) 37.2%
Cc1ccc(OCC(O)CN2C(=O)NC(C)(C)C2=O)cc1C (stereo not given) 5.76%
Cc1ccccc1-n1c(Cn2c(=O)sc3ccccc32)nnc1SCC(=O)N1CCCC1 12.7%
COc1ccc(-c2noc(-c3ccccc3C(=O)NCc3ccco3)n2)cc1 -8.85%
O=C(NCCCn1ccnc1)c1cnn2c1NC(c1ccccc1)CC2C(F)(F)F (stereo not given) -0.0558%
CC1(C)Oc2ccc3ccc(=O)oc3c2C(N2CCCCC2)C1O (stereo not given) 18.2%
O=C(c1cnn2c1NC(c1ccco1)CC2C(F)(F)F)N1CCN(c2cccc(Cl)c2)CC1 (stereo not given) 46.3%
Cc1ccc(-c2nn(-c3ccccc3)cc2CN(Cc2ccccc2)C(=O)CCC(=O)O)o1 12.8%
COC(=O)C1(C)NC(c2cccs2)C2C(=O)N(c3ccccc3F)C(=O)C21 (stereo not given) -3.44%
O=c1ccc(S(=O)(=O)N2CCC(Cc3ccccc3)CC2)c[nH]1 11.4%
O=C(CN(CCc1ccccc1)C(=O)CNS(=O)(=O)c1ccccc1)NCC1CCCO1 (stereo not given) -8.2%
CCn1c(SCC(=O)NC)nnc1C(C)C 12.7%
O=C(Cn1ncc2c(=O)oc3ccccc3c21)NCC1CCCO1 (stereo not given) 4.27%
Cc1ccc(-c2csc3ncn(-n4c(C)ccc4C)c(=O)c23)o1 -15.1%
CCCOc1ccc(N2C(=O)CC(SCCN)C2=O)cc1 (stereo not given) -37.6%
N#CC1=C(N)C(C#N)(C#N)[C@H](c2ccsc2)[C@H]2COCC=C12 16.8%
O=C(CCS(=O)(=O)c1cccc2nonc12)Nc1cccc2c1CCCC2 -1.97%
C=COCCNC(=O)Nc1ccc(Cl)c(Cl)c1 -35.4%
COc1ccc(CN2C(=O)[C@@H]3C(c4ccc(F)cc4)=NO[C@@H]3C2=O)cc1 13.4%
Cc1nc(NC(=O)C23CCC(C)(C(=O)O2)C3(C)C)sc1C (stereo not given) 12.9%
COc1ccc(-c2cc3n(n2)CCc2nc4ccccc4n2-3)cc1 12.2%
Clc1ccc(C2Nc3ccccc3-n3cccc32)cc1 (stereo not given) 5.43%
CCOC(=O)c1[nH]c(C)c(C(=O)N2CCN(C(=O)c3ccco3)CC2)c1C 16.8%
CCCCSCCCNC(=O)CS(=O)Cc1nc(-c2cccc(C)c2)oc1C (stereo not given) 10.8%
O=C(COC(=O)CSc1nnc(-c2ccc(Cl)cc2)o1)NCc1ccc2c(c1)OCO2 8.92%
Cc1ccc(C)c(S(=O)(=O)C(C#N)c2nc3ccccc3nc2N2CC(C)OC(C)C2)c1 (stereo not given) 32.7%
COC(=O)c1sc2ccccc2c1NC(=O)c1cccs1 -16.8%
CS(=O)(=O)N1CCN(c2ccccc2NC(=O)c2cccs2)CC1 11.6%
CNC(=O)c1ccc(N(Cc2ccccc2C)S(C)(=O)=O)cc1 11.8%

Assay: TLR3 IRF3 reporter activation blockers – cell-based, poly I:C stimulus, luciferase, 10K MLSCN set, primary screen (AID 602277;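 active = inhibition of the reporter signal at or above 50%; inactive = inhibition below 50%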)
Conditions: HEK293-TLR3 RL24 IRF3 luciferase reporter, at 10 µM, stronger effect = higher value

inhibition, inactive:
CCCc1cc(C(=O)Nc2ccc(C(C)=O)cc2)no1 -5.79%
Cc1cc(C(=O)NCc2cccnc2)n(-c2ccccc2)n1 8.35%
Cc1ccc(C)c(NC(=O)CC(NCCCN2CCOCC2)C(=O)O)c1 (stereo not given) 20.7%
COc1c(Br)cc2c(C)c(C(=O)O)oc2c1Br 18.8%
CCOCCCNC(=O)C(c1ccc(C)cc1)N(Cc1ccc2c(c1)OCO2)C(=O)c1cnccn1 (stereo not given) 17%
CC1CCCN(S(=O)(=O)c2coc(C(N)=O)c2)C1 (stereo not given) 25.1%
Clc1ccc(C2=Nn3c(nnc3-c3n[nH]c4c3CCC4)SC2)cc1Cl 33%
Clc1cccc(-c2nnc(-c3ccccc3)o2)c1 -47%
CCOc1ccc(NC(=O)CN(C)CC(=O)NC2CCCc3ccccc32)cc1OCC (stereo not given) 26.6%
Cc1nnc(SCC(=O)NCc2ccccc2)s1 30.9%
CCOC(=O)CSc1nc2sc(C)c(C)c2c(=O)n1C 26%
COc1ccc(N2C(N)=C(C#N)C(c3cccnc3)C3=C2CC(C)(C)CC3=O)cc1 (stereo not given) 38.7%
Cc1ccc(OCC(O)CN2C(=O)NC(C)(C)C2=O)cc1C (stereo not given) 24.9%
Cc1ccccc1-n1c(Cn2c(=O)sc3ccccc32)nnc1SCC(=O)N1CCCC1 10.7%
COc1ccc(-c2noc(-c3ccccc3C(=O)NCc3ccco3)n2)cc1 -39.1%
O=C(NCCCn1ccnc1)c1cnn2c1NC(c1ccccc1)CC2C(F)(F)F (stereo not given) 15.6%
CC1(C)Oc2ccc3ccc(=O)oc3c2C(N2CCCCC2)C1O (stereo not given) 33.6%
O=C(c1cnn2c1NC(c1ccco1)CC2C(F)(F)F)N1CCN(c2cccc(Cl)c2)CC1 (stereo not given) 19.8%
Cc1ccc(-c2nn(-c3ccccc3)cc2CN(Cc2ccccc2)C(=O)CCC(=O)O)o1 19.6%
COC(=O)C1(C)NC(c2cccs2)C2C(=O)N(c3ccccc3F)C(=O)C21 (stereo not given) -0.188%
O=c1ccc(S(=O)(=O)N2CCC(Cc3ccccc3)CC2)c[nH]1 31.9%
O=C(CN(CCc1ccccc1)C(=O)CNS(=O)(=O)c1ccccc1)NCC1CCCO1 (stereo not given) 13.9%
CCn1c(SCC(=O)NC)nnc1C(C)C 0.106%
O=C(Cn1ncc2c(=O)oc3ccccc3c21)NCC1CCCO1 (stereo not given) 9.41%
Cc1ccc(-c2csc3ncn(-n4c(C)ccc4C)c(=O)c23)o1 12.5%
CCCOc1ccc(N2C(=O)CC(SCCN)C2=O)cc1 (stereo not given) -77.1%
N#CC1=C(N)C(C#N)(C#N)[C@H](c2ccsc2)[C@H]2COCC=C12 25.2%
O=C(CCS(=O)(=O)c1cccc2nonc12)Nc1cccc2c1CCCC2 5.02%
C=COCCNC(=O)Nc1ccc(Cl)c(Cl)c1 -41.6%
COc1ccc(CN2C(=O)[C@@H]3C(c4ccc(F)cc4)=NO[C@@H]3C2=O)cc1 23.3%
Cc1nc(NC(=O)C23CCC(C)(C(=O)O2)C3(C)C)sc1C (stereo not given) 29.5%
COc1ccc(-c2cc3n(n2)CCc2nc4ccccc4n2-3)cc1 -17.1%
Clc1ccc(C2Nc3ccccc3-n3cccc32)cc1 (stereo not given) 18.8%
CCOC(=O)c1[nH]c(C)c(C(=O)N2CCN(C(=O)c3ccco3)CC2)c1C 18.7%
CCCCSCCCNC(=O)CS(=O)Cc1nc(-c2cccc(C)c2)oc1C (stereo not given) 10.7%
O=C(COC(=O)CSc1nnc(-c2ccc(Cl)cc2)o1)NCc1ccc2c(c1)OCO2 17.2%
Cc1ccc(C)c(S(=O)(=O)C(C#N)c2nc3ccccc3nc2N2CC(C)OC(C)C2)c1 (stereo not given) 2.87%
COC(=O)c1sc2ccccc2c1NC(=O)c1cccs1 -27.9%
CS(=O)(=O)N1CCN(c2ccccc2NC(=O)c2cccs2)CC1 18.8%
CNC(=O)c1ccc(N(Cc2ccccc2C)S(C)(=O)=O)cc1 11.4%

Source: PubChem BioAssay
